Bioassay records from PubChem.
HT1080-NT tox = kills 2HG-producing HT-1080-NT fibrosarcoma cells; HT-1080-NT fibrosarcoma viability, CellTiter-Glo ATP luminescence, 48 h; Potency, µM (doses to about 46.1 µM), for the others: at the highest dose activity, negative = less viability, most hits filed as cytotoxic; hit rate 1.6% among 360,000; AID 686970;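 further: NT is the 2HG producing partner of a matched IDH1 knockdown line; potency means the concentration at half of the fitted maximal effect; 0% = DMSO-treated cells and -100% = media-only wells without cells; nearly all actives have a fitted effect of over 55% in size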
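HT-1080-NT; 750 cells/well; 5% FBS RPMI; 48 h compound, 37 degrees C; CellTiter-Glo luminescence; curve fitting and curve-class assignment.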
TDP1 cell noCPT = qHTS for Inhibitors of human tyrosyl-DNA phosphodiesterase 1 (TDP1): qHTS in cells in absence of CPT; DT40 Tdp1-/- hTDP1 cells, no CPT, ATP luminescence, 48 h; Potency, µM (titrated, usually from 46.2 µM), without a hit: at the highest dose activity change, negative = growth inhibition, usual class: inhibitors; hit rate 15% among 420,000; AID 686978, 2013; further: potency means the concentration at half of the fitted maximal effect; nearly all actives have a fitted effect of over 55% in size
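Camptothecin absent (DMSO only). Human TDP1-complemented DT40 knockout cells, 400 cells/well, 37 °C for minimum 48 hr; ATP measured via CellTiter-Glo, 30 min dark incubation, luminescence.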
IL1B secr inh = inhibitors of inflammasome signaling (IL-1 beta secretion); THP-1 LPS/ATP IL-1B secretion, AlphaLISA, 16 h; stronger effect = lower value; activity change, % at 57.5 µM; hit rate 4.7% among 360,000; AID 743279; in the data active means activity change below about -50%; inconclusive means mostly about -30% to -49%
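THP-1 cells pretreated 1 hr with compounds (up to 57.5 uM final), then stimulated with LPS (250 ng/mL final) plus ATP (1.25 mM final); secreted IL-1B measured by AlphaLISA after 16 hr, decreased signal indicating inhibition.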
HT1080 IDH1KD tx = kills HT-1080 cells with IDH1 knockdown; Potency, µM (top dose mostly 46.1 µM), inactives show at the top dose activity, negative = toxicity, usual class: cytotoxic; hit rate 2% among 360,000; AID 686971; HT-1080 IDH1 knockdown viability, ATP luminescence, 48 h;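 further: potency means the concentration at half of the fitted maximal effect; 0% = DMSO wells and -100% = cell-free medium wells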
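Knockdown cells (IDH1KD HT-1080) received compounds 2 h after plating at 750 cells/well and were kept 48 h at 37 °C in 5% FBS RPMI. A CellTiter-Glo luminescence read gave % activity for curve fitting.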
DT40 TDP1 CPT = DT40-hTDP1 cell growth loss with CPT; AID 686979; chicken DT40 Tdp1-/-;hTDP1 cells + 20 nM CPT, ATP luminescence, 48 h; Potency, µM (titrated, usually from 46.2 µM), without a hit: at the highest dose activity change, negative = growth inhibition, actives largely listed as inhibitors; hit rate 12% among 420,000; further: potency means the concentration at half of the fitted maximal effect; nearly all actives have a fitted effect of over 55% in size
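Chicken DT40 Tdp1-/- cells stably complemented with human TDP1 were seeded at 400 cells/well in medium containing 20 nM camptothecin, exposed to pin-transferred compounds, and grown at 37 °C for at least 48 hr. Viability was read as ATP luminescence.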
ELG1 DNA repair = ELG1-dependent DNA repair inhibition | HEK293T ELG1-luciferase reporter, luminescence, 16 h; DNA damage induced by 5-fluorouridine | Potency, µM (titrated, usually from 46.1 µM), without a hit: at the highest dose activity change, negative = inhibition, most hits filed as inhibitors | hit rate 2.3% among 330,000; further: potency means the concentration at half of the fitted maximal effect; nearly all actives have a fitted effect of over 55% in size
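Overnight (16 hr) co-exposure of 2,000 cells/well to 5-fluorouridine and compound at 37 °C preceded detection. Luciferase was quantified via ONE-Glo luminescence; loss of signal denotes inhibition.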
Active calls of the source: *; i = inactive; ? = inconclusive; · = no result given; [ ] = dose if it differs, or a comment. Rows were chosen to be rich in hits. Some 19% of all compounds tested hit in one or more screens of this group. Unless noted, the call rests on the fitted dose curve; in most records, active means well fitted curve in the direction sought with a large enough effect; inconclusive means small, poorly fitted or top-dose-only effect, or another doubt; inactive means no such curve, though single readings can be large; an effect the other way counts as inactive or inconclusive. Unless noted, on the % scale 0 is the no-effect control and ±100 the full control effect.

SMILES | HT1080-NT tox | TDP1 cell noCPT | IL1B secr inh | HT1080 IDH1KD tx | DT40 TDP1 CPT | ELG1 DNA repair
COC(=O)c1c(C)sc(-c2c(-c3cccc(OC)c3)[nH]c3c2c(=O)[nH]c(=O)n3C)c1O | · | -26% | · | · | -3% | ·
O=C(CSc1nnc(-c2c[nH]c3ccccc23)o1)N(Cc1ccccc1)c1ccc(F)cc1 | ? | ? | -65* | -29%[9.24 µM] | ? | 21µM*
CCCN1C2CCCC1CC(NC(=O)c1ccccc1OC)C2 (stereo not drawn) | 1% | 3% | -13 | 21% | -3% | 11%
CCc1cc(C(=O)N2CCN(S(=O)(=O)c3ccccc3F)CC2)sc1C | -5%[9.24 µM] | -16% | -3 | -2% | -24% | -14%
NC(=S)N/N=C/c1ccc(-c2cc(Cl)ccc2Cl)o1 | 3.2µM* | 3.3µM* | 52 | ? | 2.6µM* | ?
COc1ccccc1CNC(=O)CCC(=O)N1Cc2ccccc2Oc2ncccc21 | · | -23% | · | · | ? | ·
CCCCn1nc(C(=O)NCc2ccccc2CN2CCCC2)c2ccccc2c1=O | -19% | ? | 8 | -2% | ? | -15%
CCn1cc(C=C2C(=O)c3ccccc3C2=O)c2ccccc21 | -3% | ? | 4 | -1% | -7% | ?
CCOc1ccc2c(c1)C(=O)c1cc(OCC(=O)O)ccc1-2 | -2% | 41% | -14 | -1% | ? | ?
COc1ccccc1NC(=O)Cn1cnc2sc(C(=O)Nc3cc(OC)c(OC)c(OC)c3)c(C)c2c1=O | -6% | ? | 0 | -9% | ? | 8.2µM*
CN(C)c1ccc(CNC(=O)CCCN2C(=O)CCn3nc(-c4cccn4C)cc32)cc1 | · | 0% | · | · | -6% | ·
CC(C)(C)c1ccc(-c2cn(-c3ccc(Br)cc3)c3[n+]2CCCS3)cc1 | 23µM* | 0.18µM* | -99* | 8.2µM* | 0.16µM* | 4.1µM*
O=C(C(=O)N1CCCCC1)c1cn(CC(=O)N2CCCCCC2)c2ccccc12 | 0% | 5% | i | 1% | -1% | -4%
O=C(CSc1nc2ccccc2o1)N1c2ccccc2Sc2ccc(C(F)(F)F)cc21 | -14% | 21µM* | -1 | -11% | ? | 2%
NC(=O)CSc1nc2ccccc2c(=O)n1-c1ccccc1 | 4% | 10% | 6 | -17% | 2% | ?
Cc1nc2ccccc2c2oc(C(=O)N3CCC(C)CC3)cc12 | -1% | ? | -2 | 6% | ? | ?
CCCOC(=O)Nc1ccc(S(=O)(=O)Nc2ncccn2)cc1 | 0% | -2% | 5 | 2% | 0% | 12%
O=P(c1ccccc1)(c1ccccc1)c1nc(-c2ccccc2)oc1NCc1ccccc1 | -3% | 18µM* | -14 | 5% | ? | ?
Cc1ccc(NC(=O)/C=C\C(=O)N(c2ccc(C(C)C)cc2)C(C(=O)NCc2ccco2)c2ccc(F)cc2)cc1 (stereo not drawn) | · | 18µM* | · | · | 15µM* | ·
CCN1CCSc2ccc(C(=O)NCc3ccc(OC(C)C)cc3)cc21 | 7% | ? | -7 | -6% | ? | -12%
CSc1ccc(CCNC(=O)c2ccc3c(c2)nc2n3CCCCC2)cc1 | · | 16µM* | · | · | -62% | ·
CN(C)C(CNc1ncnc2sccc12)c1ccccc1 (stereo not drawn) | -2% | ? | 12 | 0% | -24% | -6%
CCSc1ncc(Cl)c(C(=O)Nc2nc3ccc(S(C)(=O)=O)cc3s2)n1 | · | -5% | · | · | -16% | ·
